Compound activity from PubChem.
Rows were chosen to be rich in hits. Some 1.6% of all compounds tested hit in one or more screens of this group.
KCNQ2 inh – inhibitors of rat KCNQ2 potassium channel. O88943. CHO-K1 KCNQ2, FluxOR thallium flux, 20 min; active compounds read low. B-score at 10 µM. 310,000 tested, 1.1% active. AID 2156;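 active = fluorescence ratio B-score at most minus 3 library SDs, with starting brightness B-score within 2 library SDs, cut at about -5.5 in these data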
KCNQ2 enhance – KCNQ2 (rat) channel potentiation; B-score at 10 µM; AID 2239; 310,000 tested, 0.54% active; CHO-K1 KCNQ2, FluxOR thallium flux fluorescence; active compounds read high;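 active = fluorescence ratio B-score at least 3 SD of library B-scores, with initial fluorescence B-score within 3 of them, cut at about 5.3 in these data; same plate scores as AID 2156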;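 also: B-score of peak minus minimum over baseline fluorescence ratio after K+ and Tl+ stimulus; positive B-score means potentiation of KCNQ2 with more thallium influx and brighter signal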
Kir21 conf inh – confirmation of mouse Kir2.1 potassium channel inhibitors; shares compounds with KCNQ2 enhance; Kir2.1-expressing cells, FluxOR thallium flux fluorescence; active compounds read low; Tl flux remaining, % of negative control (active compounds read low), % at 10 µM; 2,300 tested, 41% active; AID 2032;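 active = Primary-screen hit whose thallium flux fell at least 3 control SD below untreated wells in both duplicates, with normal baseline fluorescence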
HEK293 Tl flux – alters thallium flux in parental HEK293 cells, Kir2.1 counter-screen | FluxOR thallium flux fluorescence; 0% = unstimulated blank wells | shares compounds with KCNQ2 enhance | FluxOR signal as % of negative control (100 = no effect), % at 10 µM | 2,300 tested, 19% active;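 active = dye signal at least 3 control SD above or below untreated wells in both duplicates, raw fluorescence within 3, either direction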;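 also: percent is based on the flux ratio of peak minus minimum fluorescence over baseline F0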
CHO-K1 Tl ctr – alters thallium flux in parental CHO-K1 cells, KCNQ2 counter-screen. activity increase over 3SD of controls, % at 10 µM. FluxOR thallium flux fluorescence; zero = vehicle mean+3SD, 100% = vehicle-minus-blank window. shares compounds with KCNQ2 enhance. 1,200 tested, 43% active;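 active = signal rise of at least 3 SD above the untreated control mean, in both duplicate wells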;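 also: counter screen of KCNQ2 potentiator hits so any rise reflects channel-independent effects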
KCNQ1 sel pot – selectivity of KCNQ2 potentiators: effect on human KCNQ1; shares compounds with KCNQ2 enhance; CHO KCNQ1 stable, FluxOR thallium flux fluorescence; beyond 3SD, as % of vehicle-control signal; activation over 3SD threshold, % at 10 µM; 1,200 tested, 28% active; AID 2283;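 active = fluorescence ratio rise of at least 3 SD of vehicle wells above their mean, in both replicate wells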
KCNQ2 pot conf – confirmation of rat KCNQ2 potassium channel potentiators; CHO-KCNQ2 cells, FluxOR thallium flux fluorescence; AID 2287; potentiation, less the hit threshold, % at 10 µM; shares compounds with KCNQ2 enhance; 1,200 tested, 68% active;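 active = fluorescence ratio rising 3 SD or more over the vehicle control mean in both replicates, plus primary screen hit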;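 also: peak minus minimum thallium fluorescence divided by baseline after K/Tl stimulus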
Kir21 spec – selectivity of KCNQ2 potentiators: effect on mouse Kir2.1. HEK293 Kir2.1, FluxOR thallium flux fluorescence. activity over 3SD threshold, % at 10 µM. shares compounds with KCNQ2 enhance. 1,200 tested, 2% active;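 active = fluorescence ratio rise of at least 3 SD above the vehicle-control mean, seen in both replicates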
KCNQ2 W236L MoA – rat KCNQ2 W236L mutant potentiation by KCNQ2 potentiators. shares compounds with KCNQ2 enhance. CHO KCNQ2-W236L, automated patch clamp current. current increase over 3SD of negative controls (%), active compounds read high, % at 25 µM. 940 tested, 10% active. AID 2558;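 active = current increase at least 3 SD of the untreated controls above them in both duplicate recordings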
Target sequence (O88943 whole entry W236L, looked up): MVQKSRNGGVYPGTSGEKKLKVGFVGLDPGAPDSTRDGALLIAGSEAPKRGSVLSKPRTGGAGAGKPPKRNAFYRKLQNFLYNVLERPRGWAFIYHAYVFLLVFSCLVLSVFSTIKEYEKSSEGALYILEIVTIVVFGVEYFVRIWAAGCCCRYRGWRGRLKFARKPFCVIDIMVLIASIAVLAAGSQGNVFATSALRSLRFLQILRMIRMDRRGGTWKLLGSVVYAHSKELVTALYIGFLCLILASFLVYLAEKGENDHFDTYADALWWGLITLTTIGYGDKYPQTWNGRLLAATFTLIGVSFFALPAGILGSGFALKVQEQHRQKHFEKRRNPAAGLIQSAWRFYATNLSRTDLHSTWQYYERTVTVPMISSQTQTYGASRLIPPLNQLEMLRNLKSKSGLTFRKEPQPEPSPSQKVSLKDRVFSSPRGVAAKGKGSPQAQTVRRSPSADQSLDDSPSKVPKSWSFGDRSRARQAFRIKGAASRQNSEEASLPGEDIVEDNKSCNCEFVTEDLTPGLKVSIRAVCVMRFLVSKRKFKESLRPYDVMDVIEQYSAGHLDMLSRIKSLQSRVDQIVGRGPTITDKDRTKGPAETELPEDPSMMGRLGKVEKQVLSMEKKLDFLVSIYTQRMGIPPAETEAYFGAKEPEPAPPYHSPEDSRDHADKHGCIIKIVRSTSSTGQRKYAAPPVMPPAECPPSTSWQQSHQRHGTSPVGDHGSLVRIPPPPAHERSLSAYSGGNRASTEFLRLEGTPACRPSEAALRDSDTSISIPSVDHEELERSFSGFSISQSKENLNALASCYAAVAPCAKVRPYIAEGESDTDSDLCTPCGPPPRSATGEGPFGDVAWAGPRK
Of the large screens only hits and unclear results are named; the others gave an inactive call (follow-up assays come after a bar, where shown).

CCc1ccc(O)c(CNCCNCc2cc(CC)ccc2O)c1	none | Kir21 conf inh 50.0% | HEK293 Tl flux inactive
COc1ccc(CNCc2ccc(OC)c3ccccc23)cc1	none | Kir21 conf inh 20% | HEK293 Tl flux inactive
Cc1ccc(-c2nc(CS(=O)CC(=O)NCc3ccco3)c(C)o2)cc1 (configuration not stated)	none (no result: KCNQ2 enhance)
O=C(NC(=S)Nc1ccccc1N1CCCC1)c1ccco1	KCNQ2 enhance 7.49 | Kir21 conf inh inactive | HEK293 Tl flux 181.5% | CHO-K1 Tl ctr 68.6 | KCNQ1 sel pot inactive | KCNQ2 pot conf inactive | Kir21 spec inactive | KCNQ2 W236L MoA inactive
CCOc1ccc(Br)cc1S(=O)(=O)Nc1ccc(NC(=O)c2ccccc2F)cc1	none
Cc1cnc(C(=O)OC(C)C(=O)NCc2ccccc2)cn1 (configuration not stated)	none (no result: KCNQ2 enhance)
Cc1ccccc1C(=O)Nc1ccccc1N1CCCCC1	none (no result: KCNQ2 enhance)
CC1CN(C(=O)CCC(=O)N2CCOCC2)c2ccccc2O1 (configuration not stated)	none
Nc1c(C(=O)N2CCCC2)sc2nc(-c3ccccc3)ccc12	none
O=C(NCCN1CCCCC1)c1ccc(F)cc1Cl	none
Cc1ccc(NC(=O)CN(C)Cc2nc3c(Br)cc(Br)cc3c(=O)[nH]2)cc1	none (no result: KCNQ2 enhance)
Cc1csc(SCC(=O)NC2CCC(C)CC2)n1 (configuration not stated)	none
COc1ccccc1NC1=C(NC(C)=O)C(=O)c2ccccc2C1=O	KCNQ2 enhance 8 | Kir21 conf inh inactive | HEK293 Tl flux inactive | CHO-K1 Tl ctr inactive | KCNQ1 sel pot inactive | KCNQ2 pot conf 4.8 | Kir21 spec inactive | KCNQ2 W236L MoA inactive
COc1ccc(C(O)(CCC(C)C)C(CN2CCOCC2)c2ccc(Cl)cc2)cc1 (configuration not stated)	KCNQ2 enhance 6.44 | Kir21 conf inh inactive | HEK293 Tl flux inactive | CHO-K1 Tl ctr inactive | KCNQ1 sel pot 46.0 | KCNQ2 pot conf inactive | Kir21 spec inactive
C[C@@H]1CN(C(=O)c2nc3ccc(Cl)cn3c2CNCC[C@@H]2C[C@@H]3C=C[C@H]2C3)C[C@H](C)O1	none (no result: KCNQ2 enhance)
CC(=O)Oc1c(-c2ccc(Br)o2)oc2ccccc2c1=O	KCNQ2 enhance 16 | Kir21 conf inh inactive | HEK293 Tl flux 462% | CHO-K1 Tl ctr 114 | KCNQ1 sel pot inactive | KCNQ2 pot conf 62 | Kir21 spec inactive | KCNQ2 W236L MoA inactive
Cc1ccc(C(C2=C(O)CC(C)(C)CC2=O)C2C(=O)CC(C)(C)CC2=O)o1 (configuration not stated)	KCNQ2 enhance 8.67 | CHO-K1 Tl ctr inactive | KCNQ1 sel pot 53.9 | KCNQ2 pot conf 1.5 | Kir21 spec inactive | KCNQ2 W236L MoA 45.6%
COC(=O)c1cccc(NC(=O)c2cc3sccc3n2C)c1	none (no result: KCNQ2 enhance)
C=CCc1ccccc1OCCNCc1ccccc1	none (no result: KCNQ2 enhance) | Kir21 conf inh 31.5% | HEK293 Tl flux inactive
CCc1noc(C)c1C(=O)OC(C)C(=O)Nc1cc([N+](=O)[O-])ccc1OC (configuration not stated)	none (no result: KCNQ2 enhance)
COc1ccc(Nc2cc(C)nc(NCc3ccccc3)n2)cc1	none (no result: KCNQ2 enhance) | Kir21 conf inh 63.5% | HEK293 Tl flux inactive
CC(CCc1ccccc1)NC(=S)NC(=O)c1ccco1 (configuration not stated)	KCNQ2 enhance 5.6 | Kir21 conf inh inactive | HEK293 Tl flux 183.0% | CHO-K1 Tl ctr inactive | KCNQ1 sel pot inactive | KCNQ2 pot conf inactive | Kir21 spec inactive | KCNQ2 W236L MoA inactive
Cc1cc(C)c2nc(N3CCC(C(=O)NCC4CCCO4)CC3)sc2c1 (configuration not stated)	none (no result: KCNQ2 enhance)
CC(C(=O)NC1CCCC1)N(C(=O)Cn1nnc(-c2ccc(F)cc2)n1)c1ccccc1F (configuration not stated)	none (no result: KCNQ2 enhance)
N#CCSc1ccc2nc(-c3ccccc3)cn2n1	none
COCCn1nnnc1C(c1cc2cc(OC)ccc2[nH]c1=O)N1CCC(Cc2ccccc2)CC1 (configuration not stated)	none
Cc1ccc(COc2ccc(/C=N/O)cc2)cc1	none (no result: KCNQ2 enhance)
